# Assay results reported in ChEMBL document CHEMBL1157539, “Thousands of chemical starting points for antimalarial lead identification” (Nature, 2010).
# Legend:
# Format in all cases: functional
# Plasmodium falciparum [1] = assay: GSK_TCMDC: Inhibition of Plasmodium falciparum 3D7 in whole red blood cells, using parasite LDH activity as an index of growth. Test compounds present at 2uM
# Plasmodium falciparum [2] = assay: GSK_TCMDC: Inhibition of Plasmodium falciparum Dd2 in whole red blood cells, using parasite LDH activity as an index of growth. Test compounds present at 2uM
# HepG2 = assay: GSK_TCMDC: Percent inhibition of human HepG2 cell line. Test compounds present at 10uM.
Compound,Inhibition (Plasmodium falciparum [1]) [%],Inhibition (Plasmodium falciparum [2]) [%],Inhibition (HepG2) [%]
CSc1ccc(CN2CCC(NC(=O)c3ccc(-c4cccc(Cl)c4)s3)CC2)cc1.O=C(O)C(F)(F)F,86,19,75
COc1ccccc1C1CC(c2ccc(C)cc2)=NN1C(=O)c1ccccc1 (stereo not drawn),98,45,37
Clc1ccc2nc(-c3cccnc3)[nH]c2c1,92,97,0
O=C(N[C@@H](CC1CCCCC1)C(=O)NC1CC1)c1ccc(O)c(-c2cccc(C(F)(F)F)c2)c1,99,47,0
CCn1ncc(Cl)c1CN(C)S(=O)(=O)c1ccc2ccccc2c1,100,91,16
CCCN1CC[C@@H](CCCc2ccnc3ccc(O)cc23)[C@@H](CC)C1.Cl,93,14,10
CCCCNc1c(C(=O)OCC)c(C)nc2c1[nH]c1ccccc12,100,58,0
CC1CCN(Cc2ccc(NC(=O)c3cc4ccc5cccnc5c4[nH]3)cc2)CC1,100,93,10
CC(C)C[C@H](NC(=O)c1cc2ccccc2s1)C(=O)N[C@H]1CCN(Cc2ccc(I)c(OC3CCN(C)C3)c2)C1.O=C(O)C(F)(F)F (stereo partly drawn),100,95,99
CN(C)Cc1cccc(-c2cnc(N)c(-c3nc4cc(S(C)(=O)=O)ccc4[nH]3)c2)c1.O=C(O)C(F)(F)F,100,61,27
FC(F)(F)c1cccc(CNCCCCCNCc2ccc(Cl)cc2)c1,91,15,13
